Each structure is given as a SMILES string. About 83,000 compounds went through this panel and 20% of them were active in at least one assay; those are over-represented in the sample as a whole.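 Single-concentration screen, 48 h exposure, 96-well plates. Endpoint: percent growth. Below 10 = active.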 A number with no mark means an inactive call. Calls of active or inactive are those of the source.

In the assay the test system is UACC-62 melanoma. As to the kind of experiment: NCI-60 one-dose screen, 48 h (100 = growth as untreated, 0 = no growth, -100 = all killed). The conditions noted are these: 10 µM unless noted.
`O=C1OC(Cc2ccccc2)C1c1ccccc1` (centres undefined): the growth is 94.2%.

With `O=C1Nc2cc(-c3ccc(NC(=O)c4ccccc4)cc3)ccc2/C1=C/c1ccc[nH]1`, the growth is 98.4%.

With `O=C(N/N=C/c1cc2ccccc2n2nnnc12)Nc1ccccc1`, the growth was 100%.

For `O=C1c2ccc3c4c(ccc(c24)C(=O)N1CCCNCc1ccccc1)C(=O)N(CCCNCc1ccccc1)C3=O`, the growth is -71.1% (active).

Regarding `C=C1C(=O)O[C@H]2[C@H]1CC/C(COC(=O)NCCc1c[nH]c3ccc(OC)cc13)=C\CC[C@@]1(C)O[C@@H]21`, the growth was 21.6%.

With `CCOc1ccc(Nc2nc(-c3ccc4c(c3)NC(=O)CO4)cs2)cc1`, the growth was 52.1%.

Regarding `COc1ccc(C(=O)c2cc(C)c(OC)c(C)c2)c(OC)c1OC(=O)C(Cl)Cl`, the growth is 29.3%.

For `CN(C)c1ccc(Nc2c3ccccc3nc3cc(NC(=O)CCN4CCCC4)ccc23)cc1`, the growth was 15.5%.

As to `Cc1nc(N)nc(N[C@@H](C)c2nc3cccc(NCc4ccc(C(=O)NO)cc4)c3c(=O)n2-c2ccccc2)n1`, the growth is 59.1%.

In the case of `COc1ccc(C/C(=C(\C)c2ccc(OCCN3CCCC3)cc2)c2ccc(OCCN3CCCC3)cc2)cc1`, the growth is -55.6% (active).

Turning to `NC(=NCCCOc1ccc(F)cc1)Nc1ccc(Cl)cc1`, the growth is 56.8%.

Regarding `CCCOC(=O)N[C@H]1CCc2c(Cl)c(OC)c(OC)c(OC)c2-c2ccc(SC)c(=O)cc21`, the growth was 30.9%.

On to `N#Cc1c(NC(=O)NCc2ccccc2)sc2c1CCCC2`, for which the growth was 39.3%.

Regarding `NCCCCCCNc1cc(-c2cccc(OC(F)(F)F)c2)nc2ccc(N3CCCC3)cc12`, the growth is -56.9% (active).

Source of the values: PubChem BioAssay (NCI).
